Assay results taken from publication PMC5540273 (PLoS ONE, 2017).
Where “and” joins values, the source holds several entries; their conditions need not be identical. Equal entries are not always repeated. Where two headings read alike, the source gives them in different places.

What was measured:
Conditions in all cases: concentration: 1 μM, replicates: in singlicate, n = 1
YANK3 = test system: T1, YANK3
T1 construct: gene STK32C

YES = test system: T2, YES
T2 construct: gene YES1

YSK1 = test system: T3, YSK1
T3 construct: gene STK25

YSK4 = test system: T4, YSK4
T4 construct: gene MAP3K19

ZAK = test system: ZAK
ZAP70 = test system: ZAP70
p38-alpha = test system: T5, p38-alpha
T5 construct: gene MAPK14

p38-beta = test system: T6, p38-beta
T6 construct: gene MAPK11

p38-delta = test system: p38-delta
p38-gamma = test system: T7, p38-gamma
T7 construct: gene MAPK12
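Further: KINOMEscan kinase panel screen.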

SMILES | %Inh (YANK3) | %Inh (YES) | %Inh (YSK1) | %Inh (YSK4) | %Inh (ZAK) | %Inh (ZAP70) | %Inh (p38-alpha) | %Inh (p38-beta) | %Inh (p38-delta) | %Inh (p38-gamma) | %Inh (YANK3; 1 µM) | %Inh (YES; 1 µM) | %Inh (YSK1; 1 µM) | %Inh (YSK4; 1 µM) | %Inh (ZAK; 1 µM) | %Inh (ZAP70; 1 µM) | %Inh (p38-alpha; 1 µM) | %Inh (p38-beta; 1 µM) | %Inh (p38-delta; 1 µM) | %Inh (p38-gamma; 1 µM)
Fc1ccc(-c2ncn(CCCN3CCOCC3)c2-c2cccnc2)cc1 [SB-211743] | 0% | 0% | 0% | 22% | 0% | 0% | 0% | 0% | 0% | 48% | – | – | – | – | – | – | – | – | – | –
Cc1ccc(C(=O)NCC(N)=O)cc1-n1c(C)cc(OCc2ccc(F)cc2F)c(Br)c1=O | 6% | 16% | 0% | 0% | 24% | 0% | 100% | 100% | 18% | 8% | – | – | – | – | – | – | – | – | – | –
O=C(c1ccc(-c2cc(-c3c[nH]nc3-c3ccccn3)ccn2)cc1)N1CCOCC1 [GW812171] | 0% | 0% | 0% | 0% | 29% | 0% | 20% | 8% | 0% | 0% | – | – | – | – | – | – | – | – | – | –
Cc1c2ccc(N(C)c3ccnc(Nc4cccc(S(N)(=O)=O)c4)n3)cc2nn1Cc1ccccc1.Cl.Cl [GW787226] | 0% | 50% | 24% | 25% | 17% | 0% | 0% | 2% | 0% | 35% | – | – | – | – | – | – | – | – | – | –
Cn1cc(-c2ccc3c(c2)CCN3C(=O)Cc2ccccc2Cl)c2c(N)ncnc21 [GSK2608885] | 23% | 99.7% | 20% | 0% | 97.9% | 0% | 99.9% | 99.5% | 26% | 20% | – | – | – | – | – | – | – | – | – | –
c1ccc(-c2n[nH]cc2-c2ccnc3ccccc23)nc1 [GW271431] | 18% | 21% | 1% | 28% | 28% | 0% | 29% | 0% | 52% | 0% | – | – | – | – | – | – | – | – | – | –
CCc1nc(-c2cccc(C)c2)c(-c2ccnc(NCc3ccccc3)c2)s1 | 19% | 0% | 6% | 0% | 11% | 0% | 99.8% | 69% | 0% | 0% | – | – | – | – | – | – | – | – | – | –
Cc1nnc(-c2ccc(C)c(-c3ccc(C(=O)Nc4ccc(NS(C)(=O)=O)cc4)cc3)c2)o1 [GW702865] | 17% | 11% | 0% | 0% | 0% | 15% | 99.7% | 70% | 17% | 0% | – | – | – | – | – | – | – | – | – | –
Fc1ccc(-c2nn3c(OCC(F)(F)F)cccc3c2-c2ccncc2)cc1 [GW514784] | 0% | 11% | 17% | 0% | 17% | 0% | 99.9% | 40% | 22% | 1% | – | – | – | – | – | – | – | – | – | –
NS(=O)(=O)c1cccc(-c2ccc3ncc(N4CCOCC4)nc3c2)c1 [GSK1535721] | 1% | 7% | 15% | 89% | 3% | 0% | 9% | 0% | 21% | 0% | – | – | – | – | – | – | – | – | – | –
CSc1ccc(-c2cc3ncnc(SCC(=O)O)c3s2)cc1 | 0% | 0% | 0% | 7% | 0% | 0% | 0% | 0% | 34% | 5% | – | – | – | – | – | – | – | – | – | –
NS(=O)(=O)CCc1cccc(Nc2nccc(-c3c(-c4cccc(NC(=O)c5c(F)cccc5F)c4)nn4ccccc34)n2)c1 [GSK336735] | 37% | 99.8% | 24% | 20% | 98.4% | 0% | 97.8% | 98.7% | 54% | 0% | – | – | – | – | – | – | – | – | – | –
O=C(Nc1n[nH]c2cc(-c3cccc(F)c3)ccc12)C1CC1 [SB-735464] | 0% | 1% | 0% | 82% | 8% | 0% | 1% | 7% | 0% | 15% | – | – | – | – | – | – | – | – | – | –
O=c1cc(N2CCOCC2)nc2n(Cc3cccc(C(F)(F)F)c3)ccn12 [GSK2297543] | 0% | 9% | 0% | 0% | 8% | 0% | 0% | 0% | 21% | 11% | – | – | – | – | – | – | – | – | – | –
CC(C)(CN)c1nc(-c2ccc(Cl)c(O)c2)c(-c2ccncc2)[nH]1.O=C(O)C(F)(F)F [SB-477794] | – | – | – | – | – | – | – | – | – | – | 86% and 83% | 88% and 86% | 6% and 96.1% | 87% and 65% | 100% and 59% | 58% and 0% | 99.8% and 99.3% | 53% and 58% | 29% and 0% | 19% and 63%
N#Cc1c(N2CCOCC2)sc(-c2ccn[nH]2)c1-c1ccc(Cl)cc1 | 16% | 7% | 0% | 28% | 0% | 0% | 7% | 14% | 0% | 6% | – | – | – | – | – | – | – | – | – | –
